Measurements: PubChem BioAssay
Calls of active or inactive are those of the source. Unless noted, the rule behind the calls is not given here.

How the values were obtained:
[1] = anti-His antibody binders, primary screen, artefact control for SMM control protein annotation, biochemical, small-molecule microarray, 635 nm fluorescence (AID 1128); conditions: anti-His Alexa647 antibody binding, higher = more signal;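 note: score merges feature fluorescence with signal-to-noise for each printed compound spot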
[2] = tested on: Human papillomavirus type 1a E7 protein (residues 1-88); assay: HPV1a E7 small-molecule binders, primary screen, biochemical, small-molecule microarray, residues 1-88, 635 nm (AID 1129); conditions: small-molecule microarray binding, fluorescence 635 nm; higher = more signal
[3] = target: Focal adhesion kinase 1 (Homo sapiens) (UniProt Q05397); assay: small-molecule microarray binders of FAK, primary screen, biochemical, 635/667 nm fluorescence, BSA, DTT (AID 1130); conditions: PTK2 binding, 635 nm fluorescence, higher = more signal;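 note: composite of spot emission at 667 nm and signal to noise over triplicate slides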
[4] = tested on: Fibrinogen (Alexa647-labelled); assay: fibrinogen binders on compound microarrays, profiling panel, artefact control for SMM control-protein annotation, biochemical, small-molecule microarray, 635/667 nm fluorescence (AID 1131); conditions: fibrinogen-A647 binding fluorescence, higher = more signal;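 note: z-score merges 667 nm fluorescence with per-spot signal-to-noise over triplicate slides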
[5] = target: Follistatin (Homo sapiens) (UniProt P19883); assay: follistatin binders on small-molecule microarrays, primary screen, biochemical, small-molecule microarray, 635/667 nm fluorescence (AID 1132); conditions: FST binding, 635 nm fluorescence, higher = more signal
[6] = target: Fibroblast growth factor 2 (Homo sapiens) (UniProt P09038); assay: FGF2 binders on small-molecule microarrays, primary screen, biochemical, small-molecule microarray, 635/667 nm fluorescence (AID 1133); conditions: small-molecule microarray binding, FGF2, fluorescence 635/667; higher = more signal
[7] = mitochondrial membrane potential change in A549 cells, profiling panel, cell-based, JC-1 fluorescence, basal, 24 h, 100 nL (AID 1138); conditions: higher = more signal;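 note: A549 lung adenocarcinoma cells under basal conditions with no added stimulus; test concentration not given here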
Lefty1 = Lefty1 binders on small-molecule microarrays, primary screen, biochemical, small-molecule microarray, 635/667 nm fluorescence (AID 1139); conditions: small-molecule microarray binding, fluorescence 635/667; higher = more signal
[8] = tested on: wheat germ agglutinin (Triticum aestivum), Alexa647-labelled; assay: wheat germ agglutinin binders on compound microarrays, profiling panel, artefact control for SMM control-protein annotation, biochemical, small-molecule microarray, 635/667 nm fluorescence (AID 1140); conditions: WGA-A647 binding, 635 nm fluorescence, higher = more signal;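 note: score merges 667 nm feature emission with signal to noise over triplicate slides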
[9] = target: Luciferin 4-monooxygenase (Photinus pyralis) (UniProt P08659); assay: firefly luciferase enzyme inhibitors, primary screen, biochemical, luminescence, purified enzyme, 2006 set (AID 1141); conditions: SteadyGlo luminescence, 30 min, higher = more signal, called active from +8 up or from −8 down;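 note: cell-free assay with purified firefly luciferase at 100 ng per well in PBS; test concentration not given here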
[10] = tested on: Wnt5a (protein binding on small-molecule microarray); assay: Wnt5a binders on small-molecule microarray, primary screen, biophysical, 635/667 nm fluorescence (AID 1142); conditions: 635 nm fluorescence, higher = more signal;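 note: fluorescence read at 667 nm with signal to noise per printed feature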
[11] = cell viability in Huh7 cells, primary screen, cytotoxicity control for HCV replication inhibitor project, CellTiter-Glo luminescence, basal, 48 h (AID 1143); conditions: Huh7 HCV replicon, higher = more signal, called active from +8 up or from −8 down;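 note: Huh7 hepatoma cells carrying a hepatitis C replication reporter with no stimulus; test concentration not given here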
[12] = P. aeruginosa biofilm formation inhibitors, primary screen, PAO1 strain, BacTiter-Glo luminescence, LB-PBS (AID 1144); conditions: 12 h, higher = more signal
[13] = CREB reporter modulators without forskolin, primary screen, cell-based, PC12, CRE-LacZ reporter, unstimulated (AID 1145); conditions: no forskolin, luminescence, 4.5 h, higher = more signal, called active from +8 up or from −8 down
[14] = CREB reporter modulators under forskolin, primary screen, cell-based, PC12, CRE-LacZ reporter, forskolin-stimulated (AID 1146); conditions: luminescence, 4.5 h, higher = more signal, called active from +8 up or from −8 down;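 note: PC12 cells with 6xCRE LacZ reporter stimulated by forskolin 10 µM; beta-galactosidase reporter signal reflecting CREB driven transcription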
[15] = target: Streptavidin (Streptomyces avidinii) (UniProt P22629); assay: streptavidin binders on small-molecule microarray, primary screen, artefact control for SMM compound annotation, biophysical, 635/667 nm fluorescence (AID 1147); conditions: streptavidin binding, higher = more signal;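 note: signal reflects streptavidin binding to arrayed compounds as a control protein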
[16] = small-molecule binders of probe aInhba, primary screen, biochemical, small-molecule microarray, 635/667 nm fluorescence (AID 1148); conditions: higher = more signal;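 note: score merges 667nm spot fluorescence with signal-to-noise for antibody binding to printed compounds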
Torsin-1A (Homo sapiens) [17] = target: Torsin-1A (Homo sapiens) (UniProt O14656); assay: torsin A binders from cell lysate, primary screen, small-molecule microarray, wild-type, 635/667 nm (AID 1149); conditions: COS7 hTOR1A-WT lysate, 635 nm fluorescence, higher = more signal
Torsin-1A (Homo sapiens) [18] = target: Torsin-1A (Homo sapiens) (UniProt O14656); assay: small-molecule binders of mutant TOR1A in lysate, primary screen, cell lysate, small-molecule microarray, COS7 lysate, 635/667 nm fluorescence (AID 1150); conditions: COS7 hTOR1A mutant lysate, 635 nm fluorescence, higher = more signal;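 note: score pools 667 nm emission and signal to noise measuring lysate protein binding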
[19] = tested on: Sonic hedgehog protein (Shh); assay: small-molecule binders of Shh protein, primary screen, biochemical, small-molecule microarray, 635/667 nm fluorescence (AID 1151); conditions: small-molecule microarray binding, 635 nm fluorescence; higher = more signal;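 note: Shh protein binding to compounds spotted on small-molecule microarray slides; score combines spot fluorescence intensity with signal-to-noise across triplicate slides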

Chain of Focal adhesion kinase 1 (Homo sapiens) (Q05397 whole entry, looked up): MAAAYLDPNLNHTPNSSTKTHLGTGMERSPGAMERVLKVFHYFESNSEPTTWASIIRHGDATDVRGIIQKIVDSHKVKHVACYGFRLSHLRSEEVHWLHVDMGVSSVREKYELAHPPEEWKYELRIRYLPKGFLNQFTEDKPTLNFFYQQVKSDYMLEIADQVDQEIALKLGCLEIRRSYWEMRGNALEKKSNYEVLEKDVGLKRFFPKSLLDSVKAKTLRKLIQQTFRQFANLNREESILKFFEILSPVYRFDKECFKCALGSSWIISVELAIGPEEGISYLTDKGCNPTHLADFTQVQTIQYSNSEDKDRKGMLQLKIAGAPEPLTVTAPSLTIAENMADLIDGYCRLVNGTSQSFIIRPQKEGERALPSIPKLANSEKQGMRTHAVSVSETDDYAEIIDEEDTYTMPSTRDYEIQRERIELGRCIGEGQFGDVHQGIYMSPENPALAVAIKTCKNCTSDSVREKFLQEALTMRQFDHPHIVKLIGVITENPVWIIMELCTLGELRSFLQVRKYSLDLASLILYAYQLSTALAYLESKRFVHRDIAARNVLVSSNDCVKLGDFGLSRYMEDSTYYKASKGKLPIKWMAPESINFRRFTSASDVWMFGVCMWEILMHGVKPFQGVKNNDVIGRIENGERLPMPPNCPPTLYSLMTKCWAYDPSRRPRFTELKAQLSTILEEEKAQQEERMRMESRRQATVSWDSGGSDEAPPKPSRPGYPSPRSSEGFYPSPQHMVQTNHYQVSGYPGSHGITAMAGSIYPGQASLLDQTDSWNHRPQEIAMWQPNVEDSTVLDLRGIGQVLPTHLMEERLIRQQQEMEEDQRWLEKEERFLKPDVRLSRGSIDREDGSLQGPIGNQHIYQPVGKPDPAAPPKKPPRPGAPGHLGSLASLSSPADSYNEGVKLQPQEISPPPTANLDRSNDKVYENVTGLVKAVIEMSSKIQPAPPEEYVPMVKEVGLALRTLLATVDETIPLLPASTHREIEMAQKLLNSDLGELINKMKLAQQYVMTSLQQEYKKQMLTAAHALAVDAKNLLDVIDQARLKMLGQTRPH
Chain of Streptavidin (Streptomyces avidinii) (P22629 whole entry, looked up): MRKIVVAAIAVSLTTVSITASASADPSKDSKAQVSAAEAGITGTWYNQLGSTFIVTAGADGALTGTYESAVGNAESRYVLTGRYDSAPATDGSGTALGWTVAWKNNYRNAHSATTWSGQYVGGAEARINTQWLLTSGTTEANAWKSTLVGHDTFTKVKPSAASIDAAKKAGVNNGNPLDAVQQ
Chain of Torsin-1A (Homo sapiens) (O14656 whole entry, looked up): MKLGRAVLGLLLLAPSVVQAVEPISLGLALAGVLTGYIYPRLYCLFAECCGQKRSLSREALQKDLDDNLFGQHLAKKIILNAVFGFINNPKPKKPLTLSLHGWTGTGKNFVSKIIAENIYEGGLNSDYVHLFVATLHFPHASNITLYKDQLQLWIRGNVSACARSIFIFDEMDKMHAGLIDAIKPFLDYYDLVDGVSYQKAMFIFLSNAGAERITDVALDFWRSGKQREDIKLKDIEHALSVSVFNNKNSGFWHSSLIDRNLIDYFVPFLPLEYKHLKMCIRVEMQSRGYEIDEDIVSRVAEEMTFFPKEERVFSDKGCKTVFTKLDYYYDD
Chain of Luciferin 4-monooxygenase (Photinus pyralis) (P08659 whole entry, looked up): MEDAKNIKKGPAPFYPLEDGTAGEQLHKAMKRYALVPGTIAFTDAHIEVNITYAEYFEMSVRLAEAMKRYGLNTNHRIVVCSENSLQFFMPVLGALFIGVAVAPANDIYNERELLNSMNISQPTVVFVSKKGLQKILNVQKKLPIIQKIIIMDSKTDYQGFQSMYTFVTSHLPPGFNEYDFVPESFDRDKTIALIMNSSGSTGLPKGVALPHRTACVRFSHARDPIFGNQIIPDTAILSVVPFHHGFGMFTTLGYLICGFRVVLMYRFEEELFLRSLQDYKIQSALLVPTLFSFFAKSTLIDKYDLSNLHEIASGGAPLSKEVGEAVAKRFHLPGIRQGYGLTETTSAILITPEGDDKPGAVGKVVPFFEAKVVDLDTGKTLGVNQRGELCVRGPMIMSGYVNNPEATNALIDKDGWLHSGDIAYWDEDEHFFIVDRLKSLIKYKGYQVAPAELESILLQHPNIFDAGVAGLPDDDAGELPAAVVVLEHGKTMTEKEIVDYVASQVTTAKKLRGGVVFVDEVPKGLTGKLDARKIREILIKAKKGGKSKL
Chain of Fibroblast growth factor 2 (Homo sapiens) (P09038 whole entry, looked up): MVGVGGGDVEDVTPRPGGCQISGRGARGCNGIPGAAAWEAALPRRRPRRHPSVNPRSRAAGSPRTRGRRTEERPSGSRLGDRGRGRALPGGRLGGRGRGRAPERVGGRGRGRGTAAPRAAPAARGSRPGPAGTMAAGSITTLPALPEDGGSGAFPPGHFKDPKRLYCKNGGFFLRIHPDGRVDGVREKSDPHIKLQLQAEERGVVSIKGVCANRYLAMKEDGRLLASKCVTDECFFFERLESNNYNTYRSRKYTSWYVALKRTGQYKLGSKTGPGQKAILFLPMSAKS
Chain of Follistatin (Homo sapiens) (P19883 whole entry, looked up): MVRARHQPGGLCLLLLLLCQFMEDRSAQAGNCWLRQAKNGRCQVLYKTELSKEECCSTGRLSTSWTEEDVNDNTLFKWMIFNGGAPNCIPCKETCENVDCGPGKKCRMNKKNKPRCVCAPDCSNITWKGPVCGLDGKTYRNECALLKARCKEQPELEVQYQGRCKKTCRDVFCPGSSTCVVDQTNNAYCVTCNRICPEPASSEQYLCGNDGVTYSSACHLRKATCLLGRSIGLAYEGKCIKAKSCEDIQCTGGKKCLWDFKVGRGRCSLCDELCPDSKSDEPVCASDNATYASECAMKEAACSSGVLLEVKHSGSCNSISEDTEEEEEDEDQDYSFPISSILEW

Row | SMILES | composite z-score [1] | composite z-score [2] | composite z-score [3] | composite z-score [4] | composite z-score [5] | composite z-score [6] | z-score [7] | composite z-score (Lefty1) | composite z-score [8] | z-score [9] | composite z-score [10] | z-score [11] | z-score [12] | z-score [13] | z-score [14] | composite z-score [15] | composite z-score [16] | composite z-score (Torsin-1A (Homo sapiens) [17]) | composite z-score (Torsin-1A (Homo sapiens) [18]) | composite z-score [19]
1 | CO[C@H]1O[C@H](CO)[C@@H](OC(=O)c2ccc(Br)cc2)[C@@H]2OC(=O)[C@H](Cc3cccc(Br)c3)C/C=C/C[C@@H](Cc3cccc(Br)c3)C(=O)O[C@@H]12 | 1.58 | 1.05 | 0.214 | 0.647 | 1.02 | 0.897 | 1.02 | 0.442 | 0.31 | 0.0021 (inactive) | 0.422 | -1.62 (inactive) | -0.0682 (inactive) | 0.212 (inactive) | 0.122 (inactive) | 0.578 | -0.0695 | -0.103 | 0.442 | 0.707
2 | C=CCNC(=O)[C@H]1[C@@H]2C(=O)O[C@@H](c3ccccc3)[C@@H](c3ccccc3)N2[C@@H](c2ccc(O)cc2)[C@]12C(=O)N(C(=O)OCCOC)c1ccc(C#CC3(O)CCCCCC3)cc12 | 1.23 | 1.18 | 0.737 | 0.485 | 0.759 | 0.678 | 1.14 | 0.218 | 0.764 | -0.991 (inactive) | 0.195 | -1.07 (inactive) | -0.7 (inactive) | -0.465 (inactive) | -0.804 (inactive) | -0.179 | 0.134 | 0.187 | 0.331 | 0.858
3 | CN(C)C(=O)[C@@]1(CCC(=O)OC(C)(C)C)COC(c2ccc(OCCCO)cc2)=N1 | 0.282 | 1.11 | 1.63 | -0.254 | 0.625 | -0.357 | -0.191 | -0.235 | 0.334 | 0.995 (inactive) | 0.0507 | -0.196 (inactive) | -0.478 (inactive) | -0.277 (inactive) | 0.855 (inactive) | -0.354 | 0.174 | 0.445 | 1.45 | -0.942
4 | C/C=C/[C@@H](CCn1cc([C@H](O)c2ccccc2)nn1)[Si](C)(C)c1ccc(OC)cc1 | 0.0974 | -0.253 | 0.0213 | -0.267 | -0.673 | -0.62 | 0.947 | -0.337 | 0.418 | 0.273 (inactive) | 0.303 | -3.67 (inactive) | 0.214 (inactive) | 3.3 (inactive) | 0.128 (inactive) | -0.514 | -0.253 | 0.154 | -0.575 | -0.0723
